Laboratory results taken from PubChem BioAssay AID1159580 (chemical genetic matrix, 2015).
The campaign covered roughly 5,500 compounds. About 2,000 (36%) were called active. Inconclusive results (about 18%) are left out. No stated cut-off is given here; in the data, active means normalized growth mostly below about 0.91 (no sharp cut-off); inconclusive means no clear call, values can overlap the other calls; inactive means mostly above about 0.92. This is one part of the list.

Experiment: chemical genetic growth profiling, strain panel (AID 1159580);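 further: tested at 20 µM; growth read once vehicle control cultures reached saturation at 30 °C; 1 = growth at the plate median or of vehicle wells; lower values mean less growth of the strain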
Conditions: growth OD
[1] = S. cerevisiae deletion strains, locus YHR030C, strain SLT2, active compounds read low
[2] = S. cerevisiae deletion strains, locus YAL013W, strain DEP1, active compounds read low
[3] = S. cerevisiae deletion strains, locus YBR229C, strain ROT2, active compounds read low
[4] = S. cerevisiae deletion strains, locus YDL101C, strain DUN1, active compounds read low
[5] = S. cerevisiae deletion strains, locus YDR150W, strain NUM1, active compounds read low
[6] = S. cerevisiae deletion strains, locus YEL061C, strain CIN8, active compounds read low
[7] = S. cerevisiae deletion strains, locus YGR078C, strain PAC10, active compounds read low
[8] = S. cerevisiae deletion strains, locus YHR087W, strain rtc3, active compounds read low
[9] = S. cerevisiae deletion strains, locus YJR043C, strain POL32, active compounds read low
[10] = S. cerevisiae deletion strains, locus YJR075W, strain HOC1, active compounds read low
[11] = S. cerevisiae deletion strains, locus YLR039C, strain RIC1, active compounds read low
[12] = S. cerevisiae deletion strains, locus YLR058C, strain SHM2 (second series), active compounds read low
[13] = S. cerevisiae deletion strains, locus YLR085C, strain ARP6, active compounds read low
[14] = S. cerevisiae deletion strains, locus YLR262C, strain YPT6, active compounds read low
[15] = S. cerevisiae deletion strains, locus YML094W, strain GIM5, active compounds read low
[16] = S. cerevisiae deletion strains, locus YMR219W, strain ESC1, active compounds read low
[17] = S. cerevisiae deletion strains, locus YMR263W, strain SAP30, active compounds read low
[18] = S. cerevisiae deletion strains, locus YNL153C, strain GIM3, active compounds read low
[19] = S. cerevisiae deletion strains, locus YNL298W, strain CLA4 (second series), active compounds read low
[20] = S. cerevisiae deletion strains, locus YNL322C, strain KRE1, active compounds read low
[21] = S. cerevisiae deletion strains, locus YNR030W, strain Alg12, active compounds read low
[22] = S. cerevisiae deletion strains, locus YPL055C, strain LGE1, active compounds read low
[23] = S. cerevisiae deletion strains, locus YPL241C, strain CIN2, active compounds read low
[24] = S. cerevisiae deletion strains, locus YPR135W, strain CTF4, active compounds read low
[25] = S. cerevisiae deletion strains, locus YDL134C, strain PPH21, active compounds read low
[26] = S. cerevisiae deletion strains, locus YMR307W, strain GAS1, active compounds read low

Measured: normalized growth

C[C@H]1O[C@H](O[C@H]2[C@H](O)[C@@H](O)[C@@H](O[C@H]3[C@H](O)[C@@H](O)C(O)O[C@@H]3CO)O[C@@H]2CO)[C@H](O)[C@@H](O)[C@@H]1N[C@H]1C=C(CO)[C@@H](O)[C@H](O)[C@H]1O (stereo partly drawn)
inactive: S. cerevisiae deletion strains, locus YAL021C, strain ccr4, active compounds read low 0.999 | S. cerevisiae deletion strains, locus YAL026C, strain drs2, active compounds read low 1.03 | S. cerevisiae deletion strains, locus YAL030W, strain snc1, active compounds read low 0.993 | S. cerevisiae deletion strains, locus YBL061C, strain skt5, active compounds read low 0.984 | S. cerevisiae deletion strains, locus YBR009C, strain hhf1, active compounds read low 1.01 | S. cerevisiae deletion strains, locus YBR023C, strain chs3, active compounds read low 1.01 | S. cerevisiae deletion strains, locus YBR171W, strain sec66, active compounds read low 0.979 | S. cerevisiae deletion strains, locus YBR231C, strain swc5, active compounds read low 0.982 | S. cerevisiae deletion strains, locus YBR279W, strain paf1, active compounds read low 1.01 | S. cerevisiae deletion strains, locus YCL011C, strain gbp2, active compounds read low 1.03 | S. cerevisiae deletion strains, locus YCL016C, strain dcc1, active compounds read low 1.02 | S. cerevisiae deletion strains, locus YCL069W, strain vba3, active compounds read low 1 | S. cerevisiae deletion strains, locus YCR088W, strain abp1, active compounds read low 0.991 | S. cerevisiae deletion strains, locus YDL005C, strain med2, active compounds read low 1 | S. cerevisiae deletion strains, locus YDL040C, strain nat1, active compounds read low 0.99 | S. cerevisiae deletion strains, locus YDR001C, strain nth1, active compounds read low 0.995 | S. cerevisiae deletion strains, locus YDR069C, strain doa4, active compounds read low 0.985 | S. cerevisiae deletion strains, locus YDR137W, strain rgp1, active compounds read low 0.998 | S. cerevisiae deletion strains, locus YDR159W, strain sac3, active compounds read low 0.981 | S. cerevisiae deletion strains, locus YDR195W, strain ref2 0.936 | S. cerevisiae deletion strains, locus YDR297W, strain sur2, active compounds read low 0.988 | S. cerevisiae deletion strains, locus YDR334W, strain swr1, active compounds read low 0.983 | S. cerevisiae deletion strains, locus YDR335W, strain msn5, active compounds read low 0.974 | S. cerevisiae deletion strains, locus YDR392W, strain spt3, active compounds read low 1.04 | S. cerevisiae deletion strains, locus YEL003W, strain gim4, active compounds read low 0.974 | S. cerevisiae deletion strains, locus YEL037C, strain rad23, active compounds read low 0.988 | S. cerevisiae deletion strains, locus YEL061C, strain CIN8 (second series), active compounds read low 0.994 | S. cerevisiae deletion strains, locus YER015W, strain faa2, active compounds read low 1.01 | S. cerevisiae deletion strains, locus YER016W, strain bim1, active compounds read low 1 | S. cerevisiae deletion strains, locus YER111C, strain swi4, active compounds read low 0.984 | S. cerevisiae deletion strains, locus YER155C, strain BEM2 (second series), active compounds read low 0.977 | S. cerevisiae deletion strains, locus YFR010W, strain ubp6, active compounds read low 0.978 | S. cerevisiae deletion strains, locus YGL167C, strain pmr1, active compounds read low 0.974 | S. cerevisiae deletion strains, locus YGL173C, strain kem1, active compounds read low 0.955 | S. cerevisiae deletion strains, locus YGL227W, strain vid30, active compounds read low 0.987 | S. cerevisiae deletion strains, locus YGL240W, strain doc1, active compounds read low 0.964 | S. cerevisiae deletion strains, locus YGL253W, strain hxk2, active compounds read low 0.999 | S. cerevisiae deletion strains, locus YHR013C, strain ard1, active compounds read low 0.992 | S. cerevisiae deletion strains, locus YHR027C, strain rpn1, active compounds read low 1.01 | [1] 0.955 | S. cerevisiae deletion strains, locus YHR079C, strain IRE1, active compounds read low 0.959 | S. cerevisiae deletion strains, locus YHR142W, strain chs7, active compounds read low 0.989 | S. cerevisiae deletion strains, locus YJL092W, strain hpr5, active compounds read low 0.977 | S. cerevisiae deletion strains, locus YJL095W, strain BCK1 (second series), active compounds read low 0.993 | S. cerevisiae deletion strains, locus YJL095W, strain BCK1, active compounds read low 0.957 | S. cerevisiae deletion strains, locus YJL115W, strain asf1, active compounds read low 0.974 | S. cerevisiae deletion strains, locus YJL129C, strain trk1, active compounds read low 0.969 | S. cerevisiae deletion strains, locus YJL154C, strain vps35, active compounds read low 0.964 | S. cerevisiae deletion strains, locus YJL164C, strain tpk1, active compounds read low 1.01 | S. cerevisiae deletion strains, locus YJL166W, strain qcr8, active compounds read low 0.971 | S. cerevisiae deletion strains, locus YJL187C, strain SWE1, active compounds read low 0.999 | S. cerevisiae deletion strains, locus YJR066W, strain TOR1, active compounds read low 0.916 | S. cerevisiae deletion strains, locus YKL160W, strain elf1, active compounds read low 0.968 | S. cerevisiae deletion strains, locus YKR026C, strain gcn3, active compounds read low 0.995 | S. cerevisiae deletion strains, locus YKR091W, strain srl3, active compounds read low 0.988 | S. cerevisiae deletion strains, locus YLL001W, strain dnm1, active compounds read low 0.945 | S. cerevisiae deletion strains, locus YLL026W, active compounds read low 1.01 | S. cerevisiae deletion strains, locus YLL041C, strain sdh2, active compounds read low 0.988 | S. cerevisiae deletion strains, locus YLR027C, strain aat2, active compounds read low 0.993 | S. cerevisiae deletion strains, locus YLR113W, strain HOG1, active compounds read low 0.933 | S. cerevisiae deletion strains, locus YLR221C, strain rsa3, active compounds read low 1.03 | S. cerevisiae deletion strains, locus YLR258W, strain gsy2, active compounds read low 1.01 | S. cerevisiae deletion strains, locus YLR262C, strain YPT6 (second series), active compounds read low 0.959 | S. cerevisiae deletion strains, locus YLR320W, strain mms22, active compounds read low 1.01 | S. cerevisiae deletion strains, locus YLR342W, strain FKS1, active compounds read low 0.973 | S. cerevisiae deletion strains, locus YLR357W, strain rsc2, active compounds read low 0.985 | S. cerevisiae deletion strains, locus YLR370C, strain arc18, active compounds read low 0.993 | S. cerevisiae deletion strains, locus YLR384C, strain iki3, active compounds read low 0.977 | S. cerevisiae deletion strains, locus YML120C, strain ndi1, active compounds read low 0.98 | S. cerevisiae deletion strains, locus YMR058W, strain fet3, active compounds read low 0.996 | S. cerevisiae deletion strains, locus YMR125W, strain sto1, active compounds read low 0.996 | S. cerevisiae deletion strains, locus YMR129W, active compounds read low 0.989 | S. cerevisiae deletion strains, locus YMR205C, strain PFK2, active compounds read low 0.983 | S. cerevisiae deletion strains, locus YMR231W, strain pep5, active compounds read low 0.991 | S. cerevisiae deletion strains, locus YNL071W, strain lat1, active compounds read low 1.01 | S. cerevisiae deletion strains, locus YNL183C, strain NPR1, active compounds read low 0.923 | S. cerevisiae deletion strains, locus YNL209W, strain ssb2, active compounds read low 1.01 | S. cerevisiae deletion strains, locus YNL248C, strain rpa49, active compounds read low 1.01 | S. cerevisiae deletion strains, locus YNL322C, strain KRE1 (second series), active compounds read low 0.988 | S. cerevisiae deletion strains, locus YNR049C, strain mso1, active compounds read low 0.987 | S. cerevisiae deletion strains, locus YOR001W, strain rrp6, active compounds read low 0.96 | S. cerevisiae deletion strains, locus YOR070C, strain gyp1, active compounds read low 1.01 | S. cerevisiae deletion strains, locus YOR080W, strain dia2, active compounds read low 0.98 | S. cerevisiae deletion strains, locus YOR083W, strain WHI5, active compounds read low 0.987 | S. cerevisiae deletion strains, locus YOR106W, strain vam3, active compounds read low 0.979 | S. cerevisiae deletion strains, locus YOR231W, strain MKK1, active compounds read low 0.953 | S. cerevisiae deletion strains, locus YOR265W, strain rbl2, active compounds read low 0.992 | S. cerevisiae deletion strains, locus YOR270C, strain vph1, active compounds read low 1 | S. cerevisiae deletion strains, locus YOR290C, strain snf2, active compounds read low 1.01 | S. cerevisiae deletion strains, locus YPL051W, strain arl3, active compounds read low 1 | S. cerevisiae deletion strains, locus YPL078C, strain atp4, active compounds read low 0.948 | S. cerevisiae deletion strains, locus YPL106C, strain sse1, active compounds read low 1.02 | S. cerevisiae deletion strains, locus YPL240C, strain hsp82, active compounds read low 0.988 | S. cerevisiae deletion strains, locus YPL256C, strain CLN2, active compounds read low 0.967

COc1ccc(Br)c(-c2nnc(-c3ccccc3[N+](=O)[O-])o2)c1
inactive: [2] 0.993 | [3] 1.01 | [4] 0.985 | [5] 0.943 | [6] 0.973 | [7] 1.02 | [1] 0.964 | [8] 1.02 | [9] 0.955 | [10] 0.975 | S. cerevisiae deletion strains, locus YKL190W, strain CNB1, active compounds read low 1.01 | [11] 1.07 | [12] 1.02 | [13] 0.953 | [14] 1.06 | [15] 1 | [16] 1.01 | [17] 0.978 | S. cerevisiae deletion strains, locus YNL128W, strain TEP1, active compounds read low 1.04 | [18] 1 | [19] 0.985 | [20] 1.01 | [21] 1 | [22] 0.953 | [23] 0.977 | [24] 1.07

O=[N+]([O-])c1cccnc1Oc1ccc(Cl)cc1
active: S. cerevisiae deletion strains, locus YCL061C, strain MRC1, active compounds read low 0.895 | [4] 0.875 | [7] 0.886 | [1] 0.543 | [9] 0.886 | [11] 0.657 | [14] 0.707 | [18] 0.919 | [20] 0.933 | [24] 0.613
inactive: [2] 0.94 | [3] 0.939 | [25] 0.973 | [5] 0.917 | [6] 0.977 | [8] 0.93 | [10] 0.933 | [12] 0.95 | [13] 0.789 | [15] 0.937 | [16] 0.954 | [17] 0.936 | [19] 0.858 | [21] 0.906 | [22] 0.959 | [23] 0.935 | S. cerevisiae strains, strain wild type, active compounds read low 0.917

O=[N+]([O-])c1ccc(Oc2c(Cl)cccc2Cl)c(Cl)c1Oc1c(Cl)cccc1Cl
inactive: [2] 0.98 | [3] 0.981 | [4] 0.95 | [25] 0.993 | [5] 0.992 | [6] 0.998 | [7] 0.984 | [1] 0.956 | [8] 1.04 | [9] 0.961 | [10] 1.04 | [11] 0.902 | [12] 0.991 | [13] 0.976 | [14] 0.949 | [15] 1.01 | [16] 1 | [17] 1.01 | [26] 1.02 | [18] 0.986 | [19] 0.953 | [20] 0.987 | [21] 0.969 | [22] 1 | [23] 0.961 | [24] 0.901

CN1CCCC1c1cccnc1 (stereo not drawn)
inactive: [2] 0.987 | S. cerevisiae deletion strains, locus YAL040C, strain CLN3, active compounds read low 0.984 | S. cerevisiae deletion strains, locus YCL061C, strain MRC1 (second series), active compounds read low 0.981 | [5] 0.981 | S. cerevisiae deletion strains, locus YDR363W, strain ESC2, active compounds read low 1.02 | S. cerevisiae deletion strains, locus YER002W, strain NOP16, active compounds read low 0.994 | [26] 1.03 | [18] 0.986 | S. cerevisiae deletion strains, locus YNL175C, strain NOP13, active compounds read low 0.992 | S. cerevisiae deletion strains, locus YNL197C, strain WHI3, active compounds read low 0.995 | S. cerevisiae deletion strains, locus YNL224C, strain SQS1, active compounds read low 0.991 | [20] 0.98 | S. cerevisiae deletion strains, locus YOR083W, strain WHI5 (second series), active compounds read low 0.988 | [22] 1 | [23] 0.984
